In all, about 410,000 compounds went through this assay and about 7,200 (1.8%) were called active. Roughly 7% stayed inconclusive and do not appear here. Calls follow the shape of the dose curve; as a rule, active = well fitted activation curve with a large enough effect; inconclusive = small, poorly fitted or top-dose-only effect, or another doubt; inactive = no such curve, though single readings can be large or run the other way. Only a selection was taken, and actives are over-represented in it overall.
Test: qHTS of TDP-43 Inhibitors; also: nearly all actives have a fitted effect of over 50% in size; as to growth rescue (activation): % of control where 0% means no effect
Conditions: TDP-43 expressing yeast growth rescue, BacTiter-Glo, 24 h; series mostly up to 46.1 µM; growth rescue (activation): at the top concentration
In short: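 Readout is BacTiter-Glo luminescence of cell growth, so inhibitors register as activators. TDP-43-expressing yeast at OD600=0.02 in galactose medium, after raffinose pregrowth to mid-log, were incubated with compound for 24 hr at 30 deg C.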
Potency is read from the fitted curve at half-maximal effect.

Compound	Potency	growth rescue (activation)
Cc1ccn2c(Nc3ccc4c(c3)OCCO4)c(-c3ccc(C)s3)nc2c1	–	-8.94% (inactive)
CC(C)(C)N(Cc1ccccc1)C(=O)c1ccncc1	–	6.52% (inactive)
Cc1nc2ccn(Cc3cccs3)c(=O)c2cc1C(=O)NCc1ccc(Cl)cc1	–	-22% (inactive)
COc1ccc(-c2nc3cnccn3c2NC(C)(C)CC(C)(C)C)cc1O	–	1.88% (inactive)
COC(=O)c1cnn(-c2ccc(C(=O)Nc3ccc(OC(F)(F)F)cc3)cc2)c1N	–	12.1% [at 9.22 µM] (inactive)
Cc1cccc2c(=O)cc(CSc3ccccc3NC(=O)C(C)C)[nH]c12	–	-0.795% (inactive)
CCOC(=O)c1ccc(N2C(=O)CC(N3CCN(C(=O)c4ccccc4)CC3)C2=O)cc1 (configuration not stated)	–	10.1% (inactive)
COc1ccc(-n2ccn(CC(=O)Nc3ccc(C)c(C)c3)c(=O)c2=O)cc1OC	–	8.89% (inactive)
COc1cccc(C(=O)c2sc3nc(-c4ccccc4)cc(C(F)(F)F)c3c2N)c1	–	19% (inactive)
CC(C)CC1C(=O)N(Cc2cn(Cc3ccco3)nn2)CCS(=O)(=O)N1Cc1ccc(-c2ccc(Cl)c(Cl)c2)cc1 (configuration not stated)	–	15.1% (inactive)
COC(=O)CNC(c1ccccc1Cl)c1cc(Br)ccc1NC(=O)CCN1CCOCC1 (configuration not stated)	17.8 µM (active)	–
COc1ccc(-c2csc(Nc3ccccn3)n2)cc1	3.55 µM (active)	–
CC1CCCCN1CC(=O)N1CCCc2c1c(=O)oc1ccc(OCc3ccccc3)cc21 (configuration not stated)	–	-26.7% (inactive)
O=C(Nc1cccc(C(=O)O)c1)/C(=C\c1ccccc1)NC(=O)c1ccc(Br)o1	–	-9.24% (inactive)
O=S(=O)(c1ccc2nc(N3CCN(c4cccc(Cl)c4)CC3)ccc2c1)N1CCCCC1	–	4.2% (inactive)
Cc1ccc(CNC(=O)CCC(=O)N2Cc3ccccc3Oc3ncccc32)cc1	–	14.9% [at 9.22 µM] (inactive)
CCCN(CCC)CCNC(=O)Cn1cnc2sc(C)c(S(=O)(=O)N3CCC(C)CC3)c2c1=O	–	8.27% (inactive)
O=C(NCc1ccc(Cl)cc1)c1cc2c(nc3sccn32)s1	–	-3.87% (inactive)
O=C(Cn1nc(Cc2cccnc2)c2ccccc2c1=O)N1CCN(c2ccccc2F)CC1	–	-3.56% (inactive)
CCNS(=O)(=O)c1cc(-c2nnc(Nc3cccc(C(F)(F)F)c3)c3ccccc23)ccc1C	–	5.49% (inactive)
CCOC(=O)c1ccc(NC(=O)CC2C(=O)N(c3cccc(OC)c3)C(=O)N2C2CCCCC2)cc1 (configuration not stated)	–	-1.66% (inactive)
COc1ccc2oc(C(=O)NCC(Cc3ccccc3)N(C)C)c(C)c2c1 (configuration not stated)	–	-16.2% (inactive)
CCOc1ccccc1C(=O)NCC(c1ccc(N(C)C)cc1)N1CCCC1 (configuration not stated)	–	10.1% (inactive)
Cc1ccc(-c2nc(CS(=O)(=O)CC(=O)NCc3ccccc3Cl)c(C)o2)cc1	–	14.5% (inactive)
CC(=O)OCC1(O)CC23CCC4c5ccoc5CCC4(C)C2CCC1C3 (configuration not stated)	17.8 µM (active)	–

Compound	Potency	growth rescue (activation)
Clc1ncn(CCOc2ccccc2)c1Cl	17.8 µM (active)	–
Cc1ccc(C(=O)N/N=C\c2cc(Br)c(Br)o2)cn1	–	-16.6% (inactive)
CSc1nc(-c2ccc(F)cc2)nc2c1Cc1c(CO)cnc(C)c1O2	–	21.5% (inactive)
FC(F)Oc1ccccc1NC(=S)Nc1cccc(Cl)c1Cl	17.8 µM (active)	–
CC1CCN(C(=O)c2ccc(S(=O)(=O)Cc3cc(F)ccc3F)c([N+](=O)[O-])c2)CC1	11.2 µM (active)	–
COc1ccccc1CNC(=O)c1cc(-c2cc(F)ccc2OC)n[nH]1	22.4 µM (active)	–
O=C(Oc1ccccc1)Oc1ccc2c(c1)oc(=O)c1ccccc12	–	9.59% (inactive)
CCc1ccccc1N(C)C(=O)C1CCCN(c2ncnc3onc(-c4ccc(F)cc4)c23)C1 (configuration not stated)	–	13.9% (inactive)
COc1cc(OC)cc(-c2nc3nc(C)c(CCC(=O)Nc4ccc(C)cc4)c(C)n3n2)c1	–	-11.3% (inactive)
COc1ccc(N2CCN(S(=O)(=O)CCNC(=O)C34CC5CC(CC(C5)C3)C4)CC2)cc1	20 µM (active)	–
COc1cc(C(=O)N2CCC(c3ccncc3)CC2)cc(OC)c1OC	–	-21.7% [at 9.22 µM] (inactive)
O=C(CN1C(=O)COc2ccc(S(=O)(=O)N3CCOCC3)cc21)N1CCN(c2cccc(Cl)c2)CC1	–	12.5% (inactive)
Cc1[nH]c2ccccc2c1-c1ccc(Cl)nn1	–	-8.17% [at 9.22 µM] (inactive)
COc1cccc(NC(=O)Cn2c(=O)cc(C)c3c(C)nn(-c4cccc(F)c4)c32)c1	–	3.17% (inactive)
COc1cccc(C(O)c2ncc(-c3ccc4ccccc4c3)[nH]2)c1 (configuration not stated)	–	1.29% (inactive)
CCOC(=O)c1ccc(NC(=O)Cn2cc(S(=O)(=O)Cc3ccccc3F)c3ccccc32)cc1	–	19% (inactive)
O=C(Oc1ccc(C(=S)N2CCOCC2)cc1)c1ccc(F)cc1	7.08 µM (active)	–
O=C(c1cc(-c2ccc(O)cc2)on1)N1CCCc2ccccc21	12.6 µM (active)	–
COc1ccccc1CN(C)C(=O)c1cc2ccccc2o1	–	20.2% (inactive)
CCCOc1ccc(C2c3c(-c4ccccc4O)n[nH]c3C(=O)N2Cc2cccnc2)cc1 (configuration not stated)	–	-2.59% (inactive)
COc1ccccc1Nc1cc(C(=O)NCCCN(C)C2CCCCC2)c2ccccc2n1	–	-13.9% (inactive)
COc1ccc(N2CCN(C(=O)c3c(C)oc4nc(C)nc(N5CCCC5)c34)CC2)cc1	–	24.1% (inactive)
COc1cc(C(O)c2nc(-c3cnn(C)c3)cs2)ccc1F (configuration not stated)	–	0% (inactive)
Cc1nnc(NCc2ccccc2)c2c1nnn2Cc1ccc(F)cc1	–	0% (inactive)
C#Cc1cc(N2CCN(C(=O)c3ccoc3)CC2)n2nc(-c3cccc(Cl)c3)cc2n1	22.4 µM (active)	–

Compound	Potency	growth rescue (activation)
CCOC(=O)Cc1csc(SCC(=O)NC(C)C23CC4CC(CC(C4)C2)C3)n1 (configuration not stated)	22.4 µM (active)	–
Cc1cc([N+](=O)[O-])c(NC2CCCCC2)c([N+](=O)[O-])c1	35.5 µM (active)	–
O=C(Nc1ccccc1N1CCCC1)c1ccc(F)c(S(=O)(=O)N2CCOCC2)c1	–	8.64% (inactive)
O=C(O)c1ccc(NS(=O)(=O)c2cccc3nsnc23)cc1	–	-12.3% (inactive)
O=C(CNC(=O)OCc1ccccc1)NC1CCCCNC1=O (configuration not stated)	–	-16.7% (inactive)
CCc1cc2c(cc3c(=O)n(CC(=O)N4CCN(c5cc(Cl)ccc5C)CC4)ncn32)s1	–	11.6% (inactive)
CCc1nn(CCCC(=O)NCc2ccccc2OC)c(=O)c2cc3occc3n12	–	0% (inactive)
COc1cccc(C(=O)Oc2cc(C)[nH]c(=O)c2[N+](=O)[O-])c1	–	-7.6% (inactive)
Cc1ccc2c(c1)c1ncnc(N3CCc4ccccc4C3)c1n2C	22.4 µM (active)	–
O=c1cc(-c2ccccc2)n2c(SCc3ccccc3)nnc2[nH]1	–	19% (inactive)
C=CCC(NCc1ccco1)c1ccc(OC)cc1 (configuration not stated)	–	-8.96% (inactive)
C=C(Br)Cn1c(CCCC)nc2ccccc21	–	7.28% (inactive)
CCCCCc1ccc(-c2ccc(C(=O)O)cc2)nc1	3.16 µM (active)	–
Cc1nc(-c2ccc(F)cc2)c(CC(=O)Nc2cc(S(=O)(=O)N3CCCCC3)ccc2C)s1	–	-16.5% (inactive)
CCCS(=O)(=O)c1c(Nc2ccccc2C)sc(C(=O)c2ccccc2)c1N	–	28.5% (inactive)
COc1cccc(CNC(=O)CSc2c3c(nc4cc(Cl)ccc24)CCCC3)c1	–	0% (inactive)
O=C(O)CCC(=O)NCc1ccc(C(=O)O)cc1	–	11% (inactive)
COc1ccc(-c2cc(C(=O)NCc3cc(OC)c(OC)c(OC)c3)[nH]n2)cc1	–	-13% (inactive)
COc1ccc(S(=O)(=O)Nc2ccc(O)c(Sc3nc4ccccc4s3)c2)cc1	31.6 µM (active)	–
Cc1ccc(Cl)cc1N(C)C(=O)Cn1nc(Cc2cccnc2)c2ccccc2c1=O	–	-12.3% (inactive)
CCc1ccc(NC(=O)c2cnc3c(-c4ccccc4)c(C)nn3c2C)cc1	–	20.4% (inactive)
COCCNc1nc(-c2ccccc2)nc2c1oc1ccccc12	12.6 µM (active)	–
COc1ccccc1CNCc1ccc(C(=O)O)s1	–	16.3% (inactive)
Cc1ccc(Cl)cc1N1CCN(C(=O)C2CCC(CNS(=O)(=O)c3cccs3)CC2)CC1 (configuration not stated)	–	25% (inactive)
CN(c1ccccc1)S(=O)(=O)c1cc(C(=O)OCC(=O)N2CCN(C(=O)c3ccco3)CC2)ccc1Cl	–	14.5% (inactive)

Compound	Potency	growth rescue (activation)
Cc1cc(Br)ccc1NC(=O)Cn1cnc2sc(C)c(S(=O)(=O)N3CCN(C)CC3)c2c1=O	–	2.06% (inactive)
CC(NC(=S)Nc1ccccc1)C(c1cccs1)N1CCOCC1 (configuration not stated)	–	16.8% (inactive)
COc1ccccc1-c1nnc(NC(=O)c2ccc3ncsc3c2)o1	11.2 µM (active)	–
CC(=O)Nc1cccc(NC(=O)CSc2cn(CC(=O)N3CCCC3)c3ccccc23)c1	–	17.1% (inactive)
Cn1c(=O)c2c(nc(SCC(=O)Nc3ccc(F)cc3)n2Cc2ccc(Cl)cc2)n(C)c1=O	–	12.5% (inactive)
CCC(=O)N1CCc2cc(CNS(=O)(=O)c3ccc(Br)s3)ccc21	11.2 µM (active)	–
CN1CCN(Cc2c(C(=O)N3CCc4ccccc4C3)nc3ccc(Cl)cn23)CC1	–	5.77% (inactive)
N#Cc1ccc(C(C(=O)NCc2ccccc2)n2c(=O)c(-c3ccco3)nc3ccccc32)cc1 (configuration not stated)	–	16.3% (inactive)
CC(=O)N1CCCc2cc(S(=O)(=O)N3CCC(C(=O)NC4CCCCC4)CC3)ccc21	–	19.1% (inactive)
Cc1cccc(N2CCN(C(=O)c3ccc4c(c3)CCN4S(=O)(=O)c3ccccc3)CC2)c1C	–	18.4% (inactive)
Nc1ccc2c(c1)C(O)c1ccc(Cl)cc1-2 (configuration not stated)	20 µM (active)	–
CCC(=O)N1c2ccccc2CC1C(=O)N1CCN(c2cccc(OC)c2)CC1 (configuration not stated)	–	0% (inactive)
Cc1oc2cc(Br)c(O)c(Br)c2c1C(=O)c1ccccc1	22.4 µM (active)	–
COCCCNC(=S)N1CCCC(c2nc3cc(C)c(C)cc3[nH]2)C1 (configuration not stated)	–	-14.1% [at 0.397 µM] (inactive)
CSc1ncc(C(=O)NCc2ccccc2Cl)c(C(F)(F)F)n1	–	21.1% (inactive)
CCOC(=O)C1CCCN(C(=O)C2CCN(c3nnc(-n4cccc4)s3)CC2)C1 (configuration not stated)	–	12% (inactive)
Cn1c(=O)c2c(ncn2CC(=O)Nc2cccc(C(F)(F)F)c2)n(C)c1=O	–	20.5% (inactive)
COc1ccc(-c2cc(-c3nc(-c4cc(OC)c(OC)c(OC)c4)no3)[nH]n2)c(OC)c1	–	11.5% (inactive)
CS(=O)(=O)N(CC(O)Cn1c2ccccc2c2ccccc21)c1cccc2ccccc12 (configuration not stated)	–	-13.6% (inactive)
COc1ccccc1NC(=O)c1oc2ccccc2c1NC(=O)COc1ccccc1OC	–	13.7% (inactive)
COc1cc(CN(CC2CCCO2)C(=O)c2ccccc2F)cc(OC)c1OC (configuration not stated)	–	6.37% (inactive)
CC(C)Oc1ccc(CNC(=O)C2CCN(c3nc4ccccc4n(C)c3=O)CC2)cc1	–	2.78% (inactive)

— PubChem BioAssay AID652104 (National Center for Advancing Translational Sciences (NCATS), 2013)
